# This is part of a sample that, as a whole, favours compounds with a hit. Of some 79,000 tested, about 15% had one in any assay. Unmarked numbers belong to inactive results. The source made the active and inactive calls. Rule as the data show it: active = growth inhibition above about 70%; inactive = the rest.
# Assays:
# [1] = NCI Yeast Anticancer Drug Screen. Data for the mec2-1 strain (AID 157); conditions: S. cerevisiae mec2-1 strain, hits give high values
# In short: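 Growth inhibition is read against vehicle-treated controls after compound exposure of the mec2-1 yeast strain, which is defective in DNA damage repair or cell cycle control.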
# [2] = NCI Yeast Anticancer Drug Screen. Data for the rad14 strain (AID 159);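 also: 0% = growth of vehicle-treated control cultures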; conditions: S. cerevisiae rad14 strain growth inhibition, hits give high values
# In short: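 Screen for anticancer potential: a yeast strain altered in DNA damage repair is grown with compound, and reduced growth is quantified against vehicle controls.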
# [3] = NCI Yeast Anticancer Drug Screen. Data for the sgs1 mgt1 strain (AID 161);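 also: 0% = growth of cultures given vehicle only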; conditions: S. cerevisiae sgs1 mgt1 strain, hits give high values
# In short: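 Percent growth inhibition was derived by comparing compound-exposed mutant yeast with vehicle-exposed cultures. The strain carries alterations in DNA damage repair.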
# [4] = NCI Yeast Anticancer Drug Screen. Data for the CLN2oe strain (AID 163);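 also: 0% = growth of vehicle-only control cultures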; conditions: S. cerevisiae CLN2oe strain, hits give high values
# In short: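 Compound-treated yeast; growth vs vehicle ctrl = % inhibition. Genetically altered strain (cell-cycle control).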
# [5] = NCI Yeast Anticancer Drug Screen. Data for the cln2 rad14 strain (AID 165);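 also: 0% = growth equal to vehicle treated cultures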; conditions: S. cerevisiae cln2 rad14 strain, hits give high values
# In short: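 Growth inhibition, relative to vehicle-treated controls, is the read-out. The test organism is a yeast strain with defined genetic alterations, cln2 rad14.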
# [6] = NCI Yeast Anticancer Drug Screen. Data for the bub3 strain (AID 167); conditions: S. cerevisiae bub3 mutant strain, hits give high values
# In short: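 Screening used yeast with an engineered genetic alteration affecting cell cycle control. Compound-exposed cultures were compared with vehicle cultures, and reduced growth was taken as inhibition.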
# [7] = NCI Yeast Anticancer Drug Screen. Data for the wt2 strain (AID 169);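 also: 0% = growth of vehicle-treated yeast cultures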; conditions: S. cerevisiae wt2 strain growth inhibition, hits give high values
# In short: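 Compound exposure of yeast; growth compared with vehicle controls; inhibition reported.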
# [8] = NCI Yeast Anticancer Drug Screen. Data for the mlh1 strain (AID 171);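 also: 0% = growth of vehicle-treated control cultures of the same strain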; conditions: S. cerevisiae mlh1 strain growth inhibition, hits give high values
# In short: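 Compounds are applied to a genetically altered yeast strain, and its growth is compared with that of vehicle-treated cultures to give percent inhibition.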
# [9] = NCI Yeast Anticancer Drug Screen. Data for the sgs1 strain (AID 173);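 also: 0% = growth of vehicle-only control cultures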; conditions: S. cerevisiae sgs1 mutant, hits give high values
# In short: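 Compounds applied to genetically altered yeast; growth compared with vehicle-treated cultures to give % inhibition.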
# [10] = NCI Yeast Anticancer Drug Screen. Data for the mlh1 rad18 strain (AID 175); conditions: S. cerevisiae mlh1 rad18 strain growth inhibition, hits give high values
# In short: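 Cells of a genetically altered yeast strain, deficient in DNA damage repair, were treated with compound. Their growth was then compared with that of vehicle-treated cultures to give inhibition.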
# [11] = NCI Yeast Anticancer Drug Screen. Data for the rad18 strain (AID 177); conditions: S. cerevisiae rad18 mutant growth inhibition, hits give high values
# In short: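 Compounds are applied to a repair-deficient yeast strain, and growth is compared with that of vehicle-treated cultures to give percent inhibition.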
# [12] = NCI Yeast Anticancer Drug Screen. Data for the rad52 strain (AID 147);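 also: 0% = growth of vehicle-treated control cultures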; conditions: S. cerevisiae rad52 mutant growth inhibition, hits give high values
# In short: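 DNA repair-defective yeast; compound exposure; growth scored against vehicle controls.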
# [13] = NCI Yeast Anticancer Drug Screen. Data for the rad50EPP+ strain (AID 151);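 also: 0% = growth of vehicle-treated control cultures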; conditions: S. cerevisiae rad50 mutant strain, hits give high values
# In short: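 rad50EPP+ yeast treated with test compounds. Readout: growth vs vehicle control.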
# [14] = NCI Yeast Anticancer Drug Screen. Data for the rad50 strain (AID 155);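 also: 0% = growth of vehicle-only cultures of the same strain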; conditions: S. cerevisiae rad50 strain growth inhibition, hits give high values
# In short: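 Relative growth inhibition (compound vs vehicle) was measured in yeast with a defined repair-gene alteration.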
# [15] = at 5.0 µM (retest, dose inferred, filed as 0.5)
# [16] = at 50.0 µM (retest, dose inferred, filed as 5.0)
structure (smiles),measurement,setting,value
CCOC(=O)C(Cc1c2ccccc2cc2ccccc12)(NC(C)=O)C(=O)OCC,growth inhibition,[1]; at 100.0 µM,-1%
same,growth inhibition,[2]; at 1.2 µM,-3%
same,growth inhibition,[2]; at 3.7 µM,-5%
same,growth inhibition,[2]; at 11.0 µM,-3%
same,growth inhibition,[2]; at 33.0 µM,-5%
same,growth inhibition,[2]; at 100.0 µM,-1%
same,growth inhibition,[3]; [15],-7%
same,growth inhibition,[3]; [16],19%
same,growth inhibition,[3]; at 50.0 µM,86% (active)
same,growth inhibition,[4]; at 1.2 µM,-3%
same,growth inhibition,[4]; at 3.7 µM,-2%
same,growth inhibition,[4]; at 11.0 µM,-6%
same,growth inhibition,[4]; at 33.0 µM,0%
same,growth inhibition,[4]; at 100.0 µM,-2%
same,growth inhibition,[5]; [15],5%
same,growth inhibition,[5]; [16],41%
same,growth inhibition,[5]; at 50.0 µM,61.3%
same,growth inhibition,[6]; at 1.2 µM,-2%
same,growth inhibition,[6]; at 3.7 µM,1%
same,growth inhibition,[6]; [15],8%
same,growth inhibition,[6]; at 11.0 µM,-1%
same,growth inhibition,[6]; at 33.0 µM,0%
same,growth inhibition,[6]; [16],67%
same,growth inhibition,[6]; at 50.0 µM,88.8% (active)
same,growth inhibition,[6]; at 100.0 µM,2%
same,growth inhibition,[7]; at 1.2 µM,-2%
same,growth inhibition,[7]; at 3.7 µM,-3%
same,growth inhibition,[7]; at 11.0 µM,-4%
same,growth inhibition,[7]; at 33.0 µM,-2%
same,growth inhibition,[7]; at 100.0 µM,-2%
same,growth inhibition,[8]; at 1.2 µM,0%
same,growth inhibition,[8]; at 3.7 µM,0%
same,growth inhibition,[8]; at 11.0 µM,-3%
same,growth inhibition,[8]; at 33.0 µM,-2%
same,growth inhibition,[8]; at 100.0 µM,0%
same,growth inhibition,[9]; at 1.2 µM,-1%
same,growth inhibition,[9]; at 3.7 µM,1%
same,growth inhibition,[9]; at 11.0 µM,-1%
same,growth inhibition,[9]; at 33.0 µM,5%
same,growth inhibition,[9]; at 100.0 µM,9%
same,growth inhibition,[10]; [15],-11%
same,growth inhibition,[10]; [16],35%
same,growth inhibition,[10]; at 50.0 µM,86.9% (active)
same,growth inhibition,[11]; at 1.2 µM,-5%
same,growth inhibition,[11]; at 3.7 µM,-1%
same,growth inhibition,[11]; at 11.0 µM,-1%
same,growth inhibition,[11]; at 33.0 µM,0%
same,growth inhibition,[11]; at 100.0 µM,3%
CSc1nc(-c2ccccc2)nc(=[N+]2CCOCC2)s1,growth inhibition,[12]; at 1.2 µM,17%
same,growth inhibition,[12]; at 3.7 µM,52%
same,growth inhibition,[12]; at 11.0 µM,83% (active)
same,growth inhibition,[12]; at 33.0 µM,97% (active)
same,growth inhibition,[12]; at 100.0 µM,98% (active)
same,growth inhibition,[13]; at 1.2 µM,27%
same,growth inhibition,[13]; at 3.7 µM,56%
same,growth inhibition,[13]; at 11.0 µM,77% (active)
same,growth inhibition,[13]; at 33.0 µM,89% (active)
same,growth inhibition,[13]; at 100.0 µM,93% (active)
same,growth inhibition,[14]; at 1.2 µM,13%
same,growth inhibition,[14]; at 3.7 µM,37%
same,growth inhibition,[14]; [15],74% (active)
same,growth inhibition,[14]; at 11.0 µM,79% (active)
same,growth inhibition,[14]; at 33.0 µM,94% (active)
same,growth inhibition,[14]; [16],74% (active)
same,growth inhibition,[14]; at 50.0 µM,88.8% (active)
same,growth inhibition,[14]; at 100.0 µM,98% (active)
same,growth inhibition,[1]; at 1.2 µM,1%
same,growth inhibition,[1]; at 3.7 µM,8%
same,growth inhibition,[1]; [15],18%
same,growth inhibition,[1]; at 11.0 µM,32%
same,growth inhibition,[1]; at 33.0 µM,73% (active)
same,growth inhibition,[1]; [16],18%
same,growth inhibition,[1]; at 50.0 µM,73.5% (active)
same,growth inhibition,[1]; at 100.0 µM,98% (active)
same,growth inhibition,[2]; at 1.2 µM,4%
same,growth inhibition,[2]; at 3.7 µM,9%
same,growth inhibition,[2]; at 11.0 µM,25%
same,growth inhibition,[2]; at 33.0 µM,78% (active)
same,growth inhibition,[2]; at 100.0 µM,99% (active)
same,growth inhibition,[3]; [15],44%
same,growth inhibition,[3]; [16],44%
same,growth inhibition,[3]; at 50.0 µM,86.4% (active)
same,growth inhibition,[4]; at 1.2 µM,-4%
same,growth inhibition,[4]; at 3.7 µM,6%
same,growth inhibition,[4]; at 11.0 µM,21%
same,growth inhibition,[4]; at 33.0 µM,77% (active)
same,growth inhibition,[4]; at 100.0 µM,96% (active)
same,growth inhibition,[5]; [15],14%
same,growth inhibition,[5]; [16],14%
same,growth inhibition,[5]; at 50.0 µM,64.1%
same,growth inhibition,[6]; at 1.2 µM,-8%
same,growth inhibition,[6]; at 3.7 µM,-3%
same,growth inhibition,[6]; [15],21%
same,growth inhibition,[6]; at 11.0 µM,32%
same,growth inhibition,[6]; at 33.0 µM,82% (active)
same,growth inhibition,[6]; [16],21%
same,growth inhibition,[6]; at 50.0 µM,81.6% (active)
same,growth inhibition,[6]; at 100.0 µM,96% (active)
same,growth inhibition,[7]; at 1.2 µM,6%
same,growth inhibition,[7]; at 3.7 µM,15%
same,growth inhibition,[7]; at 11.0 µM,37%
same,growth inhibition,[7]; at 33.0 µM,81% (active)
same,growth inhibition,[7]; at 100.0 µM,97% (active)
same,growth inhibition,[8]; at 1.2 µM,-1%
same,growth inhibition,[8]; at 3.7 µM,10%
same,growth inhibition,[8]; at 11.0 µM,35%
same,growth inhibition,[8]; at 33.0 µM,76% (active)
same,growth inhibition,[8]; at 100.0 µM,98% (active)
same,growth inhibition,[9]; at 1.2 µM,10%
same,growth inhibition,[9]; at 3.7 µM,31%
same,growth inhibition,[9]; at 11.0 µM,72% (active)
same,growth inhibition,[9]; at 33.0 µM,94% (active)
same,growth inhibition,[9]; at 100.0 µM,98% (active)
same,growth inhibition,[10]; [15],35%
same,growth inhibition,[10]; [16],35%
same,growth inhibition,[10]; at 50.0 µM,82.2% (active)
same,growth inhibition,[11]; at 1.2 µM,16%
same,growth inhibition,[11]; at 3.7 µM,50%
same,growth inhibition,[11]; at 11.0 µM,86% (active)
same,growth inhibition,[11]; at 33.0 µM,94% (active)
same,growth inhibition,[11]; at 100.0 µM,98% (active)

# Source: PubChem BioAssay (NCI)
